Screens deposited in PubChem by National Center for Advancing Translational Sciences (NCATS).
p53ts 32C kill: p53ts cell cytotoxicity, permissive temperature | H1299-p53A138V at 32C, ATP luminescence viability, 24 h | Potency, µM (titrated, usually from 46.1 µM), for the others: top-dose activity change, negative = cytotoxicity, most hits filed as cytotoxic | 0.93% of 130,000 active | AID 924;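 also: 0% = DMSO and -100% = full killing by reference compound; nearly all actives have a fitted effect of over 55% in size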
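H1299-p53 A138V cells (temperature-sensitive p53) exposed 24 h to up to 46 uM compound at 32C, where p53 is wild-type in conformation. Viability read as ATP luminescence and normalised to DMSO and 100 uM tamoxifen. AC50 fitted with the Hill equation.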
p53ts 39C tox: cytotoxicity in p53ts cells at nonpermissive temperature; H1299-p53A138V viability at 39C, ATP luminescence, 24 h; Potency, µM (highest dose often 46.1 µM), without a hit: at the highest dose activity change, negative = cell killing, usual class: cytotoxic; 1.5% of 130,000 active; also: % is scaled to controls: 0 for no effect and ±100 for the full control effect; nearly all actives have a fitted effect of over 55% in size
Imprint erasure: genomic imprint erasure induction. mouse ES Peg3-LacZ reporter, beta-gal luminescence, 40 h. Potency, µM (titrated, usually from 60.7 µM), for the others: at the highest dose activity change, positive = activation, hits mostly activators. 0.02% of 110,000 active
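Imprint erasure is scored as LacZ activity from the silenced maternal Peg3 allele in feeder-free female ES cells cultured 40 h with LIF. Luminescence is normalized to in-plate negative controls and fitted to the Hill equation.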
FLuc inh: blocks Photinus pyralis firefly luciferase activity. Potency, µM (highest dose often 57.1 µM), without a hit: at the highest dose activity change, negative = inhibition, usual class: inhibitors. 2.2% of 72,000 active. purified firefly luciferase, luminescence, 8 min. P08659. AID 411; also: % is scaled to controls: 0 for no effect and ±100 for the full control effect; nearly all actives have a fitted effect of over 40% in size
Target sequence (P08659 whole entry, looked up): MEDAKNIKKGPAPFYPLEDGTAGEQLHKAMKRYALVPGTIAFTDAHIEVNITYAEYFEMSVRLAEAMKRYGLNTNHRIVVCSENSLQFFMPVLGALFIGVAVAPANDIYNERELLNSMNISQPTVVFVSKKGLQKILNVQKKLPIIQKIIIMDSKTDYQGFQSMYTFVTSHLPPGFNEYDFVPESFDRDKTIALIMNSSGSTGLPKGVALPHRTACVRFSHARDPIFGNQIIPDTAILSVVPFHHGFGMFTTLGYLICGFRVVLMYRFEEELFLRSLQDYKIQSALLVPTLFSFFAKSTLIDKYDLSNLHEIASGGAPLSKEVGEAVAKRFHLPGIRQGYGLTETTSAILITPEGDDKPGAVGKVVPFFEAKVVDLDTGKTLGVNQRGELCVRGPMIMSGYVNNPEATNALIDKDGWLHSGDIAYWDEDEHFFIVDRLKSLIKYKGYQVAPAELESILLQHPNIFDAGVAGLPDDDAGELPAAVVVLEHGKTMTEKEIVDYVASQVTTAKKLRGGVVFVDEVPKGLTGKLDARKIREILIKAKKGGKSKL
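Firefly luciferase (PKLight detection mix) with 10 uM ATP in pH 7.2 imidazole buffer (KCl, MgCl2, Tween 20, BSA). Compounds tested across a concentration series (qHTS). Luminescence read after 8 min at ambient temperature.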
Tau filament bind: tau filament binding; P10636; recombinant tau filaments, thioflavin S fluorescence, 15 h; filaments grown with octadecylsulfate alongside compound; Potency, µM (titrated, usually from 57.1 µM), for the others: top-dose activity change, negative = inhibition; 2% of 71,000 active;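 also: % is scaled to controls: 0 for no effect and ±100 for the full control effect; actives lower thioflavin S fluorescence by blocking filaments or displacing dye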
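Quantitative HTS: thioflavine S signal from ODS-induced tau filaments, excited at 450 nm, emission 510 nm. Conditions: 1 uM tau, 30 uM ODS, 15 h at 37 C, pH 7.4.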
* marks the source's active call; other numbers are inactive results; [ ] = dose if it differs, or a comment. Compounds with a hit are over-represented: about 3.4% of the library has one in this group of screens. Calls follow the shape of the dose curve; as a rule, active = well fitted curve in the direction sought with a large enough effect; inconclusive = small, poorly fitted or top-dose-only effect, or another doubt; inactive = no such curve, though single readings can be large; an effect the other way counts as inactive or inconclusive. Potency is read from the fitted curve at half-maximal effect.

Screening O=C(O)CCSC1=NCCN1 returned p53ts 32C kill 11%[9.22 µM], p53ts 39C tox 16%[9.22 µM], Imprint erasure inconclusive, FLuc inh 2%[11.4 µM] and Tau filament bind -2%[11.4 µM].
For Cc1ccc(-c2nc(-c3ccccn3)no2)cc1 the results were p53ts 32C kill 0.5µM* and p53ts 39C tox 0.4µM*.
Cc1ccc2nc(N3CCN(c4cccc(Cl)c4)CC3)c(-n3nc(C)cc3C)nc2c1 was read as p53ts 32C kill 11%, p53ts 39C tox -12% and Imprint erasure 6%[10.9 µM].
`COc1ccc(-c2[nH]c(-c3ccc(O)cc3)nc2-c2ccccc2)cc1` gave p53ts 32C kill -20%, p53ts 39C tox inconclusive and Imprint erasure 12%[10.9 µM].
`CC(C)C(=O)Nc1cccc(NC(=O)c2cc3ccccc3o2)c1` gave p53ts 32C kill inconclusive, p53ts 39C tox inconclusive, Imprint erasure -44%, FLuc inh 13µM* and Tau filament bind 10%.
For CCOC(=O)c1sc(N)c(C(=O)Nc2ccc(C)cc2C)c1C the results were p53ts 32C kill 5% and p53ts 39C tox -7%.
`C=CCNc1nc2c(c(=O)[nH]c(=O)n2C)n1Cc1cccc(C)c1` gave p53ts 32C kill 6.3µM*, p53ts 39C tox 7.9µM*, Imprint erasure -26%, FLuc inh 4% and Tau filament bind -6%.
For Cn1c(CN2CCCCC2)nc2cc(NC(=O)c3cccc(Br)c3)ccc21 the results were p53ts 32C kill -20%, p53ts 39C tox -19% and Imprint erasure -10%[10.9 µM].
`CCOC(=O)c1ccc(NC(=O)c2nc(SCc3ccccc3F)ncc2Cl)cc1` gave p53ts 32C kill inconclusive, p53ts 39C tox -29% and Imprint erasure -11%[10.9 µM].
COc1cc(C(=O)OCC(=O)c2cc(C)n(C)c2C)cc(OC)c1OC was read as p53ts 32C kill 3%, p53ts 39C tox -6%, Imprint erasure -6%, FLuc inh -2% and Tau filament bind 5%.
COc1cccc(C(c2sc3nc(C)nn3c2O)N2CCN(c3ccccc3F)CC2)c1 (configuration not stated) was read as p53ts 32C kill -3%, p53ts 39C tox -1%, Imprint erasure 10%, FLuc inh 1% and Tau filament bind -14%.
For COC(=O)C1=C(C)Nc2ccc(C)cc2S1 the results were p53ts 32C kill -1%, p53ts 39C tox -6%, Imprint erasure -8%, FLuc inh -17% and Tau filament bind 20µM*.
For Cc1ccc2c(c1[N+](=O)[O-])C(=O)c1ccccc1C2=O the results were p53ts 32C kill 10%[1.84 µM], p53ts 39C tox -19%, Imprint erasure 14% and Tau filament bind -23%.
Screening Cc1ccc(Cl)cc1N1CCN(CCCNC(=O)c2ccc3nc(N4CCCCC4)sc3c2)CC1 returned p53ts 32C kill -2%, p53ts 39C tox -4% and Imprint erasure -22%[10.9 µM].
COc1cccc(NS(=O)(=O)c2ccc3[nH]c4c(c3c2)CCCCCC4)c1 was read as p53ts 32C kill 14%, p53ts 39C tox 20µM* and Imprint erasure -11%[10.9 µM].
N=c1c(C(=O)NCc2ccc(F)cc2)cc2c(=O)n3ccccc3nc2n1CCCN1CCOCC1 was read as p53ts 32C kill -10%, p53ts 39C tox 9%, Imprint erasure -11%, FLuc inh 2% and Tau filament bind 0.79µM*.
`O=C(N/N=C1/C[C@@H](O)[C@@H](O)[C@@H]2[C@@H]3C(=O)N(C[C@@H]4CCCO4)C(=O)[C@H]3CC[C@H]12)OCc1ccccc1` gave p53ts 32C kill 4%[9.22 µM], p53ts 39C tox 10%[9.22 µM] and FLuc inh -1%[11.4 µM].
`O=C(O)[C@H]1CN[C@H](C(=O)O)C1` gave p53ts 32C kill -7%, p53ts 39C tox -4%, Imprint erasure 0%, FLuc inh 0% and Tau filament bind 40µM*.
Screening O=C(NCCc1ccccc1Cl)c1ccc2c(c1)nc1n2CCCCC1 returned p53ts 32C kill 4µM*, p53ts 39C tox 2.5µM* and Imprint erasure -27%[10.9 µM].
Screening Fc1ccc([C@@H]2CCNC[C@H]2COc2ccc3c(c2)OCO3)cc1 returned p53ts 32C kill inconclusive, p53ts 39C tox 13µM* and Imprint erasure -31%.
`CCN(CCCNC(=O)CCCN1C(=O)COc2ccc(C)cc21)c1cccc(C)c1` gave p53ts 32C kill 14%, p53ts 39C tox 19%, Imprint erasure -15%, FLuc inh 2% and Tau filament bind 16µM*.
For CC(=O)Nc1ccc(C(=O)Nc2ccc3c(c2)OCO3)cc1 the results were p53ts 32C kill -5%, p53ts 39C tox -10%, Imprint erasure -17%, FLuc inh -15% and Tau filament bind 20µM*.
O=C(CSc1nnc2ccc3ccccc3n12)Nc1ccccc1Cl was read as p53ts 32C kill inconclusive, p53ts 39C tox -27% and Imprint erasure 8%[10.9 µM].
Screening O=C(Nc1cccnc1)c1cc2c(ccc3ccccc32)o1 returned p53ts 32C kill -30%, p53ts 39C tox inconclusive, Imprint erasure -50%, FLuc inh 4µM* and Tau filament bind inactive.
Screening Cc1[nH]c2ccccc2c1C1(O)C(=O)N(Cc2ccccc2Cl)c2ccccc21 (configuration not stated) returned p53ts 32C kill -4%, p53ts 39C tox inconclusive and Imprint erasure -13%[10.9 µM].
Cc1ccc(OCC(O)Cn2c(=N)n(CCN3CCCCC3)c3ccccc32)cc1 (configuration not stated) was read as p53ts 32C kill -12%, p53ts 39C tox 13µM*, Imprint erasure -23%, FLuc inh 3% and Tau filament bind 341%.
Screening COc1ccc(OC)c(NC(=O)C2CCCN(S(=O)(=O)c3c(C)noc3C)C2)c1 (configuration not stated) returned p53ts 32C kill 0%, p53ts 39C tox -12%, Imprint erasure -14%, FLuc inh 1% and Tau filament bind 25µM*.
`CCc1ccc(-n2c(=O)c3c(C)c(C(=O)N(C)C)sc3n(CC(=O)Nc3cc(Cl)ccc3C)c2=O)cc1` gave p53ts 32C kill 4%, p53ts 39C tox 23% and Imprint erasure 16%[10.9 µM].
CN(Cc1ccccc1)C(=O)CSc1c2c(nc3ccc(Cl)cc13)CCCC2 was read as p53ts 32C kill 22µM*, p53ts 39C tox inconclusive and Imprint erasure 3%[10.9 µM].
Screening Cc1cc2n(n1)CCCN2C(=O)Nc1ccc(Cl)cc1 returned p53ts 32C kill 10%, p53ts 39C tox 30% and Imprint erasure -10%[10.9 µM].
COc1cc(C(=O)Nc2ccc3nc(SCc4ccc(C)cc4)sc3c2)cc(OC)c1OC was read as p53ts 32C kill -27%, p53ts 39C tox -20% and Imprint erasure -13%[10.9 µM].
For COc1cc(NC(=O)CC(C)C)ccc1NC(=O)c1ccco1 the results were p53ts 32C kill inconclusive, p53ts 39C tox -29%, Imprint erasure -1%, FLuc inh 16µM* and Tau filament bind 4%[11.4 µM].
COc1ccc(-c2nc3ccccc3s2)cc1NC(=O)c1ccc(F)cc1 was read as p53ts 32C kill -13%, p53ts 39C tox 13µM* and Imprint erasure -4%[10.9 µM].
COc1cccc2cc(-c3csc(-c4ccc(Cl)cc4)n3)c(=O)oc12 was read as p53ts 32C kill 2%, p53ts 39C tox -18% and Imprint erasure -8%[10.9 µM].
